PubChem BioAssay AID743358 (Broad Institute, 2014)
Activity calls are given as the source filed them.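 How the source made its calls: active means ATP signal drop in HepG2 cells with fitted half-maximal concentration at most twice the top tested dose; inconclusive means flat curve losing 30 to 70% signal, or poor fit; inactive means the rest.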

test: viability loss in HepG2 liver cells – cell-based, luminescence, dry powder, set 9, cytotoxicity control, dose response (AID 743358); details: ATP luminescence, 72 h; series mostly up to 26 µM

Which outcome does the source give for `CN1c2ccc(-c3cccc(F)c3)cc2[C@H]2[C@H](CCN2C(=O)c2ccc3c(c2)OCO3)[C@@H]1CO` here?
Its outcome is “inactive”.

For `CC(=O)c1ccc(N2CCN(C(=O)c3ccc4c(c3)OCO4)[C@H](C)C2)cc1`, which outcome is on record?
Its outcome is “inactive”.

With `CN1c2ccc(-c3cccc(F)c3)cc2[C@@H]2[C@@H](CCN2C(=O)c2ccc3c(c2)OCO3)[C@H]1CO` as the compound, how does the outcome read?
Its outcome is “inactive”.

With `COc1ccccc1NC(=O)N1CC[C@@H]2[C@@H](CO)N(C)c3ccc(-c4cccc(F)c4)cc3[C@@H]21` as the compound, how does the outcome read?
Its outcome is “inactive”.

With `CC(=O)c1ccc(N2CCN(C(=O)c3ccc4c(c3)OCO4)CC2)cc1` as the compound, how does the outcome read?
The outcome was “inactive”.

With `COc1ccc(NC(=O)N2CC[C@@H]3[C@@H](CO)N(C)c4ccc(-c5ccc(F)cc5)cc4[C@@H]32)cc1` as the compound, how does the outcome read?
The outcome was “inactive”.

With `COc1ccc(NC(=O)N2CC[C@@H]3[C@@H](CO)N(C)c4ccc(-c5cccc(F)c5)cc4[C@@H]32)cc1` as the compound, how does the outcome read?
Its outcome is “inactive”.

Which outcome does the source give for `CN1c2ccc(-c3ccc(F)cc3)cc2[C@H]2[C@H](CCN2C(=O)Nc2ccc(F)cc2)[C@H]1CO` here?
Its outcome is “inactive”.

Which outcome does the source give for `CCC(=O)N1CC[C@@H]2[C@@H](CO)N(C)c3ccc(-c4ccc(F)cc4)cc3[C@@H]21` here?
The outcome was “inactive”.

Which outcome does the source give for `CN1c2ccc(-c3cccc(F)c3)cc2[C@H]2[C@H](CCN2C(=O)CCCCCCC(=O)O)[C@H]1CO` here?
The outcome was “inactive”.

Which outcome does the source give for `CC(=O)c1ccc(N2CCN(C(=O)c3ccccc3Cl)CC2)cc1` here?
Its outcome is “inactive”.

Which outcome does the source give for `CCCCCCCC(=O)N1CC[C@@H]2[C@@H](CO)N(C)c3ccc(-c4cccc(F)c4)cc3[C@@H]21` here?
The outcome was “inactive”.

With `COC(=O)c1ccc(N2CCN(C(=O)c3ccc4c(c3)OCO4)CC2)cc1` as the compound, how does the outcome read?
The outcome was “inactive”.

With `CN1c2ccc(-c3ccc(F)cc3)cc2[C@H]2[C@H](CCN2C(=O)Cc2cccnc2)[C@H]1CO` as the compound, how does the outcome read?
Its outcome is “inactive”.

For `CN1c2ccc(-c3cccc(F)c3)cc2[C@H]2[C@H](CCN2C(=O)Cc2cccnc2)[C@H]1CO`, which outcome is on record?
The outcome was “inactive”.

For `CN1c2ccc(-c3ccc(F)cc3)cc2[C@H]2[C@H](CCN2C(=O)Cc2ccccn2)[C@H]1CO`, which outcome is on record?
Its outcome is “inactive”.

With `CC(=O)c1ccc(N2CCN(C(=O)c3ccccc3F)CC2)cc1` as the compound, how does the outcome read?
Its outcome is “inactive”.

For `CCCNC(=O)N1CC[C@@H]2[C@@H](CO)N(C)c3ccc(-c4ccc(F)cc4)cc3[C@@H]21`, which outcome is on record?
The outcome was “inactive”.

For `CC(C)NC(=O)N1CC[C@@H]2[C@@H](CO)N(C)c3ccc(-c4ccc(F)cc4)cc3[C@@H]21`, which outcome is on record?
Its outcome is “inactive”.

With `CN1c2ccc(-c3cccc(F)c3)cc2[C@H]2[C@H](CCN2C(=O)Cc2ccccc2)[C@H]1CO` as the compound, how does the outcome read?
The outcome was “inactive”.

With `CC(=O)c1ccc(N2CC3(CN(C(=O)c4ccc5c(c4)OCO5)C3)C2)cc1` as the compound, how does the outcome read?
Its outcome is “inactive”.

With `CN(C)C(=O)c1ccc(N2CCN(C(=O)c3ccc4c(c3)OCO4)CC2)cc1` as the compound, how does the outcome read?
Its outcome is “inactive”.

With `CN1c2ccc(-c3ccc(F)cc3)cc2[C@H]2[C@H](CCN2C(=O)Nc2cc(F)ccc2F)[C@H]1CO` as the compound, how does the outcome read?
Its outcome is “inactive”.

For `CNC(=O)c1ccc(N2CCN(C(=O)c3ccc4c(c3)OCO4)CC2)cc1`, which outcome is on record?
The outcome was “inactive”.

With `CNS(=O)(=O)c1ccc(N2CCN(C(=O)c3ccc4c(c3)OCO4)CC2)cc1` as the compound, how does the outcome read?
The outcome was “inactive”.

For `COCC(=O)N1CC[C@@H]2[C@@H](CO)N(C)c3ccc(-c4cccc(F)c4)cc3[C@@H]21`, which outcome is on record?
The outcome was “inactive”.

With `COc1ccccc1NC(=O)N1CC[C@@H]2[C@@H](CO)N(C)c3ccc(-c4ccc(F)cc4)cc3[C@@H]21` as the compound, how does the outcome read?
Its outcome is “inactive”.

For `CN1c2ccc(-c3cccc(F)c3)cc2[C@H]2[C@H](CCN2C(=O)CCCCCCN)[C@H]1CO`, which outcome is on record?
Its outcome is “inactive”.

For `COc1ccccc1C(=O)N1CCN(c2ccc(C(C)=O)cc2)CC1`, which outcome is on record?
The outcome was “inactive”.

With `CN1c2ccc(-c3cccc(F)c3)cc2[C@@H]2[C@@H](CCN2C(=O)c2ccc3c(c2)OCO3)[C@@H]1CO` as the compound, how does the outcome read?
Its outcome is “inactive”.

Which outcome does the source give for `CC(=O)c1ccc(NCCNC(=O)c2ccc3c(c2)OCO3)cc1` here?
Its outcome is “inactive”.
